Screens as filed in PubChem.
The list is not random: actives were taken first. Their share in the collection is about 19%.
IL1B secr inh = qHTS for Inhibitors of Inflammasome Signaling: IL-1-beta AlphaLISA Primary Screen | AID 743279, 2014 | activity change, % at 57.5 µM | actives 4.7% (n = 360,000) | THP-1 LPS/ATP IL-1B secretion, AlphaLISA, 16 h; stronger effect = lower value; in the data active = activity change below about -50%; inconclusive = mostly about -30% to -49%
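Secreted IL-1B measured by AlphaLISA bead assay after 16 h compound exposure of THP-1 cells; compounds (final up to 57.5 uM) added 1 h before LPS (250 ng/mL) and ATP (1.25 mM) stimulation; lower signal means less secretion.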
HT1080NT lethal = qHTS for induction of synthetic lethality in tumor cells producing 2HG: qHTS for the HT-1080-NT fibrosarcoma cell line. actives 1.6% (n = 360,000). HT-1080-NT fibrosarcoma viability, CellTiter-Glo ATP luminescence, 48 h. Potency, µM (series often up to 46.1 µM), most hits filed as cytotoxic;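 also: NT is the 2HG producing partner of a matched IDH1 knockdown line; nearly all actives have a fitted effect of over 55% in size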
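Read-out is CellTiter-Glo luminescence after 10 minutes at room temperature, following 48 hours' compound treatment of HT-1080-NT cells (750 cells/well, RPMI, 5% FBS, 37 degrees C).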
TDP1 cell noCPT = qHTS for Inhibitors of human tyrosyl-DNA phosphodiesterase 1 (TDP1): qHTS in cells in absence of CPT. DT40 Tdp1-/- hTDP1 cells, no CPT, ATP luminescence, 48 h. Potency, µM (series often up to 46.2 µM), hits mostly inhibitors. actives 15% (n = 420,000); also: nearly all actives have a fitted effect of over 55% in size
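Luminescent ATP content (CellTiter-Glo) served as the growth readout. Knockout chicken DT40 cells expressing human TDP1 were exposed to compounds without camptothecin for a minimum 48 hr at 37 °C.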
TDP1 cell CPT = qHTS for Inhibitors of human tyrosyl-DNA phosphodiesterase 1 (TDP1): qHTS in cells in presence of CPT | chicken DT40 Tdp1-/-;hTDP1 cells + 20 nM CPT, ATP luminescence, 48 h | Potency, µM (series often up to 46.2 µM), hits mostly inhibitors | actives 12% (n = 420,000); also: nearly all actives have a fitted effect of over 55% in size
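Cell growth measured by CellTiter-Glo luminescence after a minimum 48 h, 37 C compound exposure with 20 nM CPT in Tdp1-knockout DT40 cells stably expressing hTDP1, seeded 400/well; qHTS titration format.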
HT1080 IDH1KD tx = qHTS for induction of synthetic lethality in tumor cells producing 2HG: qHTS for the HT-1080-IDH1KD cell line; HT-1080 IDH1 knockdown viability, ATP luminescence, 48 h; Potency, µM (titrated, usually from 46.1 µM), usual class: cytotoxic; actives 2% (n = 360,000)
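CellTiter-Glo luminescence after 48 h compound exposure at 37 degrees C of IDH1-knockdown HT-1080 cells in 5% FBS RPMI. %Activity scaled between DMSO wells and cell-free media wells, with curves fitted and assigned curve classes.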
Numbers stand for hits; - = inactive; ? = inconclusive; . = no result given; [ ] = dose if it differs, or a comment. Unless noted, calls follow the shape of the dose curve; as a rule, active = well fitted curve in the direction sought with a large enough effect; inconclusive = small, poorly fitted or top-dose-only effect, or another doubt; inactive = no such curve, though single readings can be large; an effect the other way counts as inactive or inconclusive.

SMILES	IL1B secr inh	HT1080NT lethal	TDP1 cell noCPT	TDP1 cell CPT	HT1080 IDH1KD tx
CCC(c1nnnn1-c1ccc2c(c1)OCCO2)N1CCN(c2cccc(C)c2C)CC1 (stereo not drawn)	-	?	18.4µM	?	?
Cc1ccc(S(=O)(=O)c2c(C)nn(C(C)(C)C)c2OC(=O)c2ccco2)cc1	-	23µM	?	-	?
CC(C)(C)NCC(O)COc1ccccc1C(C)(C)C (stereo not drawn)	?	-	?	?	?
COc1cccc(C(C)(O)c2nc(-c3cccc(C#N)c3)cs2)c1 (stereo not drawn)	-	-	13µM	18µM	-
Cc1cc2c(cc1S(=O)(=O)N1CCN(c3ccccc3)CC1)OCCN2C	-	-	-	7.3µM	-
O=C(CCNC(=O)c1ccccc1Cl)Nc1ccc(S(=O)(=O)Nc2nccs2)cc1	-	-	-	-	-
O=C(NCc1nnc2c(C(F)(F)F)cc(Cl)cn12)c1ccc(Br)o1	-	-	-	-	-
O=C(O)P(=O)(O)O	.	.	-	-	.
Cc1cccc2cc(CNCc3ccccc3)c(Cl)nc12	-	-	?	?	-
COc1ccc(-c2cc(C(=O)NNC3=NCCC3)c3c(C)nn(-c4ccccc4)c3n2)cc1	-	-	?	?	?
O=C(NCCC1=CCCCC1)NC12CC3CC(CC(C3)C1)C2	-	-	?	-	?
O=c1c2ccccc2nc2n1CC/C2=C/N1CCN(c2cccc(C(F)(F)F)c2)CC1	-	?	?	18µM	-[9.24 µM]
CCOc1cc(C)c(C(C)C)cc1S(=O)(=O)n1cnc(C)c1	-	?	?	?	12µM
O=[N+]([O-])c1cccc(-c2ccc(/C=N/NC(=S)Nc3ccccc3)o2)c1	-	-	-	-	-
COC(=O)[C@@]12C[C@@H](CC(=O)NCc3cccs3)C(=O)N(Cc3ccc4c(c3)OCO4)C1=CCC(C)(C)C2	-	?	?	?	?
O=C(NC(NC(=S)Nc1ccccc1Cl)C(Cl)(Cl)Cl)c1cccc(Cl)c1 (stereo not drawn)	-87	?	8.2µM	4.6µM	?
CC(NC(=O)c1c2c(nc3ccccc13)C(=O)N(C1CCCCC1)C2)c1ccccc1 (stereo not drawn)	.	.	18µM	16µM	.
COc1ccc(/C=C2\CCC(C3CCCC3)C2=O)c(OC)c1OC (stereo not drawn)	-	-	18µM	?	-
CCOC(=O)N1CCC(NC(=O)c2cc3c(C)nc4ccccc4c3o2)CC1	-	-	20.6µM	9.2µM	-
COc1cccc(-c2cc(C(=O)Nc3ccccc3)c3ccccc3n2)c1	-	-	6.5µM	?	-
Cn1nnnc1SCCCNCc1ccccc1OCc1ccc(Cl)cc1	.	.	23µM	18µM	.
CCOC(=O)C1CCCN(C(=O)c2ccccc2NC(=O)C2=C(C)OCCS2)C1 (stereo not drawn)	-	-	-	-	-
COc1ccc(-c2nc3ccc(NC(=O)CO)cc3c(=O)n2Cc2cccc(Cl)c2)cc1COc1ccc(NC(C)=O)cc1	.	?	12.6µM	11.2µM	?
C[C@H](NC(=O)c1nc[nH]c1C(=O)N[C@@H](CCCCN)C(=O)OC(C)(C)C)C(=O)OCc1ccccc1	-	-	-	-	-
Cc1ccc(C)c(NC(=O)c2cnn(-c3ccc(F)cc3F)c2C2CCNCC2)c1	.	.	9.2µM	21µM	.
SMILES	IL1B secr inh	HT1080NT lethal	TDP1 cell noCPT	TDP1 cell CPT	HT1080 IDH1KD tx
CCn1nc(C)c(CN2CCCCC2C(=O)Nc2ccc(Oc3cccnc3)cc2)c1C (stereo not drawn)	-	-	16.4µM	9.2µM	-
O=C(Cn1nc(C(=O)O)c2ccccc2c1=O)Nc1cc(S(=O)(=O)N2CCOCC2)ccc1Cl	-	-	-	-	-
CCCCNC(=O)c1ccc2nc(-c3cccs3)c(-c3cccs3)nc2c1	.	.	20µM	?	.
CCOc1ccc2c(c1)[N+](C)(C)C(C)(C)C=C2C	-55	-	15µM	5.8µM	-
COc1ccc(C(=O)NN/C(C)=C/C(=O)C(F)(F)C(F)(F)C(F)(F)F)cc1	-	-	-	-	-
CCC1CN(C(=O)N2CCC(C(=O)NCc3cccc(F)c3)CC2)c2cc(C)ccc2O1 (stereo not drawn)	.	.	16µM	21µM	.
CN(c1ccc(OCC(=O)Nc2ccccc2C(=O)O)cc1)S(=O)(=O)c1ccc(Cl)cc1	-	-	-	-	?
COC(=O)c1ccc(Cn2nc(-c3ccccc3)ccc2=O)cc1	-	-	-	-	-
COc1ccc(OC)c2cc3ccccc3cc12	-	-	0.92µM	0.731µM	?
O=C(O)CCCC(=O)NCCCCc1ccccc1	-	-	-	-	-
CS(=O)(=O)N1CCN(c2ccc(NC(=S)NC(=O)c3cccs3)cc2)CC1	-	-	-	-	-
CC(C)Nc1ncnc2c1ncn2[C@H]1CN(Cc2ccc(F)cc2)C[C@@H](CO)O1	-	-	-	-	?
CC(=O)OC1CCC2(C)C3CC(=O)C4(C)C(CC5OC6(CCC(C)CO6)C(C)C54)C3CC[C@H]2C1 (stereo partly drawn)	.	.	-	-	.
